This note sets out measurements from article PMC10726135, “HNF4α isoforms regulate the circadian balance between carbohydrate and lipid metabolism in the liver”.

Over roughly 18,000 sequences, “log2 normalized intensity” has its median near 0.39; the highest 2% begin near 6.6. The sample as a whole holds a higher share of the highest values than the screen did.

The experiment concerns the target T1, HNF4alpha2 (COS-7 nuclear extract) (Homo sapiens, UniProt P41235 1-474).
T1 sequence: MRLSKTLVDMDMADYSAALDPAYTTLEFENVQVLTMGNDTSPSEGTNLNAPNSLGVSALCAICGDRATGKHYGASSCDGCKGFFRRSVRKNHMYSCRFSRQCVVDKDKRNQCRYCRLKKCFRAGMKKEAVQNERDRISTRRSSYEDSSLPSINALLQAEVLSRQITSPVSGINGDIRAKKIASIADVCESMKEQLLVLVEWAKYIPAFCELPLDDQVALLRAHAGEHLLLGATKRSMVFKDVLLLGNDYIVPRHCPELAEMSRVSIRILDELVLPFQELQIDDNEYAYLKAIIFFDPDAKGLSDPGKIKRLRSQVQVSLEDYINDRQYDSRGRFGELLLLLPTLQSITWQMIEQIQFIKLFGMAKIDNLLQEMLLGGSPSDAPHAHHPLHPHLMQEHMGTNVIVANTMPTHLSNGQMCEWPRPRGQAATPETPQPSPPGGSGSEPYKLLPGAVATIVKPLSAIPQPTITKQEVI
The experiment in a line: protein-binding microarray; COS-7 nuclear extract on double-stranded Agilent 4x180k PBM; binding buffer, salt, pH and temperature not given in the material; high values mean tight binding. The note with it: chain copies: 2; label: 3' end of strand 1 on the slide; dsDNA, one strand shown. The gist of the method: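 COS-7 cells were transiently transfected by CaPO4 with an expression vector for a human HNF4α isoform, and nuclear extracts were prepared from them. The extracts were applied to a custom Agilent SurePrint G3 4x180k array of double-stranded ~60-nt oligonucleotides, with ~44,000 test sequences spotted in quadruplicate. An Agilent G2565CA scanner imaged bound HNF4α at 2-µm resolution. Binding signal is the background-corrected, normalized gProcessedSignal from Agilent software.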
Take “CTGACCTCTTTTGGATTTTTCCATATCTGTGCCTAGGGAGATTAGAGTATCGGTCGA”: the binding signal is 1.74 log2 normalized intensity.
Under “TCTGTTTGATTCCATGCTGATAATGGAATTGCCTAGGGAGATTAGAGTATCGGTCGA” stands 0.756 log2 normalized intensity.
Next, “TTCATCCCCACCCCCACTGCCTGACCCCAAGCCTAGGGAGATTAGAGTATCGGTCGA”: 7.59 log2 normalized intensity; “ACTTTGCCCTTTTTTTCTCTCCCCTTTTAAGCCTAGGGAGATTAGAGTATCGGTCGA”: 2.54 log2 normalized intensity; “TCAGAGATCAAGATACAGGTCAGACCCTGGGCCTAGGGAGATTAGAGTATCGGTCGA”: 0.993 log2 normalized intensity.
With “AGCTGGGCCTGTGCTGGGGACAAAAGCTGAGCCTAGGGAGATTAGAGTATCGGTCGA”, the binding signal came out at -0.959 log2 normalized intensity.
Turning to “AGCAGTCCCTTCCCCCCTCCTCATTGAGAGGCCTAGGGAGATTAGAGTATCGGTCGA”, the binding signal was 4.37 log2 normalized intensity.
In the case of “AAATCTGCCCAACCTTTGCCCCTGGAGGGAGCCTAGGGAGATTAGAGTATCGGTCGA”, the binding signal was 3.74 log2 normalized intensity.
In the case of “CGCATTTCTGCTTCTTCTCATTCTTGGAATGCCTAGGGAGATTAGAGTATCGGTCGA”, the binding signal worked out at 1.39 log2 normalized intensity.
On to “CCATCAGTGGACTTTGACCTTGTTTTCAATGCCTAGGGAGATTAGAGTATCGGTCGA”, for which the binding signal was 9.03 log2 normalized intensity.
As to “ATGACCCAAACTTCACAAAAATGAGTGCAAGCCTAGGGAGATTAGAGTATCGGTCGA”, the binding signal is -0.838 log2 normalized intensity.
Under “TTGTGAGTCCAAAGGTCAGCCGGGGAAGGTGCCTAGGGAGATTAGAGTATCGGTCGA” stands 6.71 log2 normalized intensity.
As for “GGCTAGGGCAAAGATCAAACATACAGTAAAGCCTAGGGAGATTAGAGTATCGGTCGA”, the binding signal was 1.77 log2 normalized intensity.
With “TCATTTCAGCCTTAACTCAAAAGGCCAAAGGCCTAGGGAGATTAGAGTATCGGTCGA”, the binding signal was found to be -0.978 log2 normalized intensity.
For the sequence “TTCACCTTTCGCCCTTTGTCCTATGACTCTGCCTAGGGAGATTAGAGTATCGGTCGA”, the binding signal worked out at 4.63 log2 normalized intensity.
With “GGTCCTAAGACTAACCTTTGACCATCCACGGCCTAGGGAGATTAGAGTATCGGTCGA”, the binding signal is 5.96 log2 normalized intensity.
For “GGTGTGAGAGGGCAAAGGTCACAGCATTAGGCCTAGGGAGATTAGAGTATCGGTCGA”, the binding signal was 6.76 log2 normalized intensity.
As for “GCTCCCTCCCCTCCTCCCTTGCTCACCCCAGCCTAGGGAGATTAGAGTATCGGTCGA”, the binding signal was 5.91 log2 normalized intensity.
Turning to “TTCAAATTCTTTGCCATGACCTTTGAAGCCGCCTAGGGAGATTAGAGTATCGGTCGA”, the binding signal was determined as 6.75 log2 normalized intensity.
In the case of “TAGCCTTATCTCAGATGAGACTTTGGACTTGCCTAGGGAGATTAGAGTATCGGTCGA”, the binding signal is 7.96 log2 normalized intensity.
On to “AGTCCTGACCTTGGACTCTGCCCTTGGCCTGCCTAGGGAGATTAGAGTATCGGTCGA”, for which the binding signal was 5.81 log2 normalized intensity.
For “CTTCTTTGAAAGTTTGGTGGACTTTGGCCGGCCTAGGGAGATTAGAGTATCGGTCGA”, the binding signal was determined as 9.62 log2 normalized intensity.
Regarding “GCCATGGACTGCTGACCTTTGAACCCTGAGGCCTAGGGAGATTAGAGTATCGGTCGA”, the binding signal is 10.1 log2 normalized intensity.
Under “GGCAGATATGAAAGAGCCATGGACTGCTGAGCCTAGGGAGATTAGAGTATCGGTCGA” stands -0.302 log2 normalized intensity; under “CCCTCAGCAACTGCAAGGCTGACCCGTGAAGCCTAGGGAGATTAGAGTATCGGTCGA”, 1.4 log2 normalized intensity.
As for “CAAGAATACGGATTCTTAAGGGCAAAGGTTGCCTAGGGAGATTAGAGTATCGGTCGA”, the binding signal amounted to 5.88 log2 normalized intensity.
Consider “GTCCAAGATGGCAATGTTCCTGCTCTGTCAGCCTAGGGAGATTAGAGTATCGGTCGA”, for which the binding signal was -0.996 log2 normalized intensity.
Under “GAGTTCTTCAAGTCAGTCAAAATGAATAGTGCCTAGGGAGATTAGAGTATCGGTCGA” stands 1.32 log2 normalized intensity; under “TGCTCTCTCATGCCCTTTGCCTCCCTGCATGCCTAGGGAGATTAGAGTATCGGTCGA”, 3.45 log2 normalized intensity; under “TTAGAGAAAGGGTCAAAGGTTAAGCCATTGGCCTAGGGAGATTAGAGTATCGGTCGA”, 5.92 log2 normalized intensity.
Regarding “TCAAATATTTGGATAATGTGCCCTTTGTACGCCTAGGGAGATTAGAGTATCGGTCGA”, the binding signal is 6.6 log2 normalized intensity.
Consider “CTGCTTGATAGCCATCTGGTGGACTTTGCTGCCTAGGGAGATTAGAGTATCGGTCGA”, for which the binding signal was found to be 5.26 log2 normalized intensity.
Next, “CTGACAAGTATCTCGGTCAAACCTTTGACCGCCTAGGGAGATTAGAGTATCGGTCGA”: 5.77 log2 normalized intensity; “GTGCTCTGGGTCTGTCCTTTGTGTTTATGGGCCTAGGGAGATTAGAGTATCGGTCGA”: 2.66 log2 normalized intensity.
Turning to “CTTATCTTTGACCTTACCAGCCCACTCTTAGCCTAGGGAGATTAGAGTATCGGTCGA”, the binding signal was determined as 1.9 log2 normalized intensity.
Regarding “CTCGAGGTGGACTTTCCCCCCTCACACTTTGCCTAGGGAGATTAGAGTATCGGTCGA”, the binding signal was 5.25 log2 normalized intensity.
Next, “ATAAGACACATTCCATGCTTATCAGTGTACGCCTAGGGAGATTAGAGTATCGGTCGA”: 0.893 log2 normalized intensity.
Turning to “ATTTTCTCATCCCAGGGATAATGATAAAGAGCCTAGGGAGATTAGAGTATCGGTCGA”, the binding signal amounted to -0.184 log2 normalized intensity.
Under “CTGGCATCTGGTCAGGGGTCAAGAAGCTCTGCCTAGGGAGATTAGAGTATCGGTCGA” stands 2.21 log2 normalized intensity.
As to “ATTCCAAGAAGAGCCAATAGTACACATCAAGCCTAGGGAGATTAGAGTATCGGTCGA”, the binding signal was -0.572 log2 normalized intensity.
Under “CTAGGAGAGTCCGGGGCAAACAAGGGCAACGCCTAGGGAGATTAGAGTATCGGTCGA” stands -0.823 log2 normalized intensity; under “CTTTGGACTTTTGAACTAAGGCTGGAATGAGCCTAGGGAGATTAGAGTATCGGTCGA”, 2.92 log2 normalized intensity.
As for “TTGGGTCACAATCACAAATGCCTTCAGGGGGCCTAGGGAGATTAGAGTATCGGTCGA”, the binding signal came out at 0.838 log2 normalized intensity.
